Reference: PubChem BioAssay
Several values for one entry are separate records, joined by “and”; a condition that tells them apart may be missing. Equal values may be shown once. Activity calls are given as the source filed them. Cut-off read from the data, not from the text of the source, unless noted: active = inhibition above about 80%; inactive = the rest.

Columns and labels:
[1] = target: NAD(+) hydrolase SARM1 (Homo sapiens) (UniProt Q6SZW1); assay: blocking NAD cleavage by SARM1 SAM-TIR – cell lysate, NAD-Glo luminescence (AID 1508614;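 active = compound whose remaining NAD level is above about 45 nM, limit read from the data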;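 note: higher remaining NAD means stronger inhibition of SARM1 NADase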); conditions: SAM-TIR HEK293T lysate NADase, at 1 µM, stronger effect = higher value
[2] = target: Mitogen-activated protein kinase 7 (Homo sapiens) (UniProt Q13164); assay: Gal4-ERK5 driven luciferase induction – cell-based, HTS, primary screen (AID 1508626;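 active = luciferase signal above three times the same-plate solvent-only control wells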;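 note: luciferase driven by Gal4-ERK5 fusion binding five Gal4 sites before minimal TATA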); conditions: HeLa Gal4-ERK5 transactivation, 18 h, at 5 µM, stronger effect = higher value
[3] = chitosan synthesis blockers in C. neoformans – flow cytometry, Cibacron Brilliant Red staining (AID 1347148; call rule not given here;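 note: compound exposure lasted three days at 37 degrees C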); conditions: Cryptococcus neoformans chitosan, stronger effect = lower value; at 10 µM unless noted
[4] = growth inhibition, single agents and combos, LFS_MB_1R, cell-based, cisplatin or BGB combos, synergistic combos for chromothripsis tumors (AID 1671452); conditions: LFS_MB_1R medulloblastoma cells, stronger effect = higher value;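 note: cells exposed for 96 hours before readout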
[5] = growth inhibition, single agents and combos, CRL2098, cell-based, BGB or cisplatin IC20 combos, synergistic combos for chromothripsis tumors (AID 1671454); conditions: CRL2098 osteosarcoma cells, drug combinations, stronger effect = higher value;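 note: cells exposed for 96 h before readout; 0% = vehicle DMSO and 100% = killing by high DMSO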
[6] = growth inhibition, single agents and combos, HD-MB03, cell-based, BGB or cisplatin IC20 combos, synergistic combos for chromothripsis tumors (AID 1671455; in the data active = inhibition above about 83%;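 note: 0% = vehicle DMSO and 100% = high DMSO as cytotoxic control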); conditions: HD-MB03 medulloblastoma cells, stronger effect = higher value
[7] = growth inhibition, single agents and combos, UWB1.289, cell-based, BGB or cisplatin combos, synergistic combos for chromothripsis tumors (AID 1671456); conditions: UWB1.289 ovarian carcinoma cells, stronger effect = higher value;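 note: cells exposed to compound for four days; 0% = vehicle DMSO and 100% = killing by high DMSO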
[8] = growth inhibition, single agents and combos, LFS_MB_2R, cell-based, cisplatin combos, synergistic combos for chromothripsis tumors (AID 1671457); conditions: LFS_MB_2R medulloblastoma cells, stronger effect = higher value;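 note: cells exposed to compound for four days before readout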
[9] = UWB1.289_BRCA1 ovarian cancer growth, cell-based, BGB or cisplatin combinations (AID 1671459); conditions: UWB1.289 BRCA1 ovarian carcinoma, drug combinations, stronger effect = higher value
[10] = drug combination toxicity in non-malignant astrocytes – cell-based, BGB or cisplatin IC20 combos, cytotoxicity control for chromothriptic childhood tumor combination screen (AID 1671460); conditions: Human astrocytes, viability inhibition, drug combinations, at 0.5 µM, stronger effect = higher value;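 note: cells exposed to compounds for 96 hours before viability readout; 0% = vehicle and 100% = killing control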
[11] = P. berghei load reduction in hepatocytes – cell-based, HepG2, luciferase luminescence, HepG2 viability, primary screen (AID 624349; in the data active = parasite load remaining mostly below about 12%, no sharp cut-off; inactive = mostly above about 10%;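 note: 100% = mean of DMSO negative control wells on the same plate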); conditions: P. berghei liver stage in HepG2, luciferase luminescence, concentration not given here; parasite load remaining: stronger effect = lower value; viability: measured here: HepG2 viability without parasites
[12] = galactose survival enhancers in mitochondrial complex I cybrids – cell-based, galactose medium, ATP luminescence, primary screen (AID 1645843;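 active = z-score of at least 1.8 in each of two replicates, scored against plate mean and spread of sample wells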;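 note: positive z means more ATP and so rescue of galactose-driven cybrid death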); conditions: complex I mutant cybrid cells, 72 h, stronger effect = higher value
[13] = liver-stage malaria parasite load reduction – cell-based, known kinase inhibitor set, luminescence, hepatoma host viability (AID 624392; call rule not given here;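 note: infected cells incubated roughly two days before readout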); conditions: Plasmodium liver stage in hepatoma cells, luciferase luminescence, concentration not given here; liver cell % of control: measured here: host liver cell viability; parasite % of control: stronger effect = lower value
[14] = blockers of cellular phospholipid synthesis – cell-based, LOPAC library, screen 4, primary screen (AID 1347384; call rule not given here); conditions: animal cells, phospholipid biosynthesis inhibition screen; at 10 µM
[15] = compounds altering circadian rhythm period length – cell-based, LOPAC library, luminescence reporter (AID 2774; call rule not given here;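 note: values are relative to mean of DMSO wells on each plate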); conditions: circadian reporter cells, at 7 µM, actives lie on both sides
[16] = tested on: Hepatitis C virus NS3 helicase; assay: blockers of NS3h binding to ssDNA – biochemical, fluorescence polarization, LOPAC1280 library, primary screen (AID 687035; in the data active = inhibition above about 37%); conditions: Purified HCV NS3 helicase, Cy5-dT15 ssDNA binding fluorescence polarization; stronger effect = higher value; concentration not given here
[17] = compounds altering Cy5-DNA-NS3h complex signal – biochemical, LOPAC1280, artefact control for HCV NS3 helicase inhibitor project (AID 687037; call rule not given here); conditions: Cy5-DNA-NS3h complex fluorescence interference counterscreen
[18] = compounds altering viability of human ES cells (AID 493140; call rule not given here;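 note: cells exposed to compounds for four days before counting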); conditions: human embryonic stem cell survival screen; stronger effect = higher value
[19] = measured here: combination with BGB IC40, at 0.05 µM
[20] = measured here: combination with cisplatin, at 0.5 µM
[21] = measured here: combination with cisplatin, at 5 µM
[22] = measured here: combination with BGB at IC20, at 0.5 µM
[23] = measured here: combination with cisplatin at IC20, at 0.5 µM
[24] = measured here: combo with BGB at IC20, at 0.5 µM
[25] = measured here: combo with cisplatin at IC20, at 0.5 µM
[26] = measured here: inhibition with BGB combination, at 0.05 µM
[27] = measured here: inhibition with cisplatin combination, at 0.05 µM
[28] = BGB combination, concentration series, at 5 µM
[29] = cisplatin combination, concentration series, at 5 µM
[30] = measured here: combo with BGB IC20
[31] = measured here: combo with cisplatin IC20

Chain of NAD(+) hydrolase SARM1 (Homo sapiens) (Q6SZW1 whole entry, looked up, the tested form may be a part): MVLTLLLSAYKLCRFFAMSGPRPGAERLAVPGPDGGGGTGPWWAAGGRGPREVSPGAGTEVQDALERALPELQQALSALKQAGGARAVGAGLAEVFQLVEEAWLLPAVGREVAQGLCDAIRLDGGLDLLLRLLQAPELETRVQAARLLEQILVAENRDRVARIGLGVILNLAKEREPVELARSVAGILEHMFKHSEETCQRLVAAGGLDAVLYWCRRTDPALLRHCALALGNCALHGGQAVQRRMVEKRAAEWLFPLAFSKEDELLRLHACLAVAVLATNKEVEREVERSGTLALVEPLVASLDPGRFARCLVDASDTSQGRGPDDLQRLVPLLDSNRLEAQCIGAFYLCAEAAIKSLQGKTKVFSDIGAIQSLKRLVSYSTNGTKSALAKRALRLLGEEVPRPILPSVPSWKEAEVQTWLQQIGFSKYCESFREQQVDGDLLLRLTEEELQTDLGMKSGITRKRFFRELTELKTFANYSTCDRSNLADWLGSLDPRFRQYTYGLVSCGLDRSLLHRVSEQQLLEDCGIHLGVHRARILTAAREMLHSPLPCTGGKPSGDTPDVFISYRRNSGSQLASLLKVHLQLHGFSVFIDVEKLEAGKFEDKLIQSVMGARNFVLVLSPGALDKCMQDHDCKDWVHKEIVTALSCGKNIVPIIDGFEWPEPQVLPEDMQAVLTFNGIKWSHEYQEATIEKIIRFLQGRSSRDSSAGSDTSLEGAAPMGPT
Chain of Mitogen-activated protein kinase 7 (Homo sapiens) (Q13164 whole entry, looked up, the tested form may be a part): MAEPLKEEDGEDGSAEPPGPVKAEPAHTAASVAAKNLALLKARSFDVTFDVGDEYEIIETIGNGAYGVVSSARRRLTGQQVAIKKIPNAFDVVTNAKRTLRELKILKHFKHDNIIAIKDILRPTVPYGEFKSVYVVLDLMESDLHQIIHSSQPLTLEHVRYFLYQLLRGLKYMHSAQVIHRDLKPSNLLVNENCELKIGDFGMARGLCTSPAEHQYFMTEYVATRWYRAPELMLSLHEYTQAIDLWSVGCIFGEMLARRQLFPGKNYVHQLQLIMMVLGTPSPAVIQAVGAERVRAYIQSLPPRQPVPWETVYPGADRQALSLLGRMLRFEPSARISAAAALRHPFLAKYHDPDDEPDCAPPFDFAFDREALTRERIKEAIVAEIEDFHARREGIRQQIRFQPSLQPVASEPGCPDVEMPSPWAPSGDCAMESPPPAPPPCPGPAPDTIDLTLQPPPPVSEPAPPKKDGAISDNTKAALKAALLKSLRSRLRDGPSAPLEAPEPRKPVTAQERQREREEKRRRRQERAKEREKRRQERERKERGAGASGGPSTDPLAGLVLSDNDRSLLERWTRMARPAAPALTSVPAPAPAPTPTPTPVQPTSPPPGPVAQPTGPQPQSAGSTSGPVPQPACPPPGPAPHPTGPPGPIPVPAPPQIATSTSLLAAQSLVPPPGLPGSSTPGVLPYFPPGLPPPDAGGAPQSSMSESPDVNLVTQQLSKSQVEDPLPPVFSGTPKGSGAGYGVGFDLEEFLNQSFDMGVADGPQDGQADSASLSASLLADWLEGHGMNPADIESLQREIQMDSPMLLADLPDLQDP

CCCCCCCCCCCCCCCC(=O)OC[C@@H](NC(=O)C(Cl)Cl)[C@H](O)c1ccc([N+](=O)[O-])cc1
remaining NAD [1]: 10 nM (inactive) | luciferase signal [2]: 64 AU (inactive)

C/C=C1\C2C=C(C)CC1(N)c1ccc(=O)[nH]c1C2 (configuration not stated)
fold fluorescence [3]: 4.5 [at 206.3 µM] (inactive)

C[C@]12C=CC(=O)N[C@@H]1CC[C@@H]1[C@@H]2CC[C@]2(C)[C@@H](C(=O)Nc3cc(C(F)(F)F)ccc3C(F)(F)F)CC[C@@H]12
remaining NAD [1]: 10 nM (inactive)

O=C(O)CO.[NH2-].[NH2-].[Pt+2]
inhibition ([4]; at 0.5 µM): -13.7% (inactive) | inhibition [4, 19]: -19.6% | inhibition [4, 20]: -19.7% | inhibition [4, 21]: -34.1% | inhibition ([5]; at 0.5 µM): -21.5% (inactive) | inhibition [5, 22]: -45.1% | inhibition [5, 23]: 11.3% | inhibition ([6]; at 0.5 µM): -6.84% (inactive) | inhibition [6, 24]: -6.51% | inhibition [6, 25]: -6.47% | inhibition ([7]; at 0.5 µM): 4.06% (inactive) | inhibition [7, 26]: -8.1% | inhibition [7, 27]: -3.04% | inhibition ([8]; at 0.5 µM): -20.3% (inactive) | inhibition [8, 20]: -13.9% | inhibition [8, 21]: -30.3% | inhibition [9, 28]: -0.864% | inhibition ([9]; at 0.5 µM): -1.6% (inactive) | inhibition [9, 29]: 15.4% | inhibition [10]: 13.7% (inactive) | inhibition [10, 30]: 19.5% | inhibition [10, 31]: 18.5%

C[N+]1(C)[C@@H]2CC(OC(=O)C(O)(c3cccs3)c3cccs3)C[C@H]1[C@@H]1O[C@@H]12 (some centres not stated)
parasite load remaining [11]: 18% (inactive) | viability [11]: 66.5% | z-score [12]: 0.685 (inactive)

Cc1cc(C(C)Nc2ccccc2)c2nc(N3CCOCC3)cc(=O)n2c1 (configuration not stated)
parasite load remaining [11]: 33.1% (inactive) | viability [11]: 62.4% | liver cell % of control [13]: 99% and 87.4% and 105% | parasite % of control [13]: 84.7% (inactive) and 70.8% (inactive) and 54.4% (inactive)

COc1ccc(Cc2nccc3cc(OC)c(OC)cc23)cc1OC
outcome [14]: inactive

COc1cc(Oc2ccnc3cc(OC)c(OC)cc23)ccc1NC(=O)NC(C)c1nccs1 (configuration not stated)
liver cell % of control [13]: 91.8% and 94.8% and 112% | parasite % of control [13]: 110% (inactive) and 137% (inactive) and 49.5% (inactive)

COCCNCCCn1c(C(=O)CF)c(-c2ccc(C)cc2)c2c(N)ncnc21
parasite % of control [13]: 34.2% (inactive) and 108% (inactive) and 115% (inactive)

COc1cc2ncnc(-n3nc(-c4ccccn4)nc3N)c2cc1OC
inhibition ([4]; at 0.5 µM): -45.7% (inactive) | inhibition [4, 19]: -46.2% | inhibition [4, 20]: -87.1% | inhibition [4, 21]: -37.2% | inhibition ([5]; at 0.5 µM): -78.1% (inactive) | inhibition [5, 22]: -51.1% | inhibition [5, 23]: -60.2% | inhibition ([6]; at 0.5 µM): -15.7% (inactive) | inhibition [6, 24]: -13.6% | inhibition [6, 25]: -21.1% | inhibition ([7]; at 0.5 µM): -16.4% (inactive) | inhibition [7, 26]: -29.1% | inhibition [7, 27]: -13.1% | inhibition ([8]; at 0.5 µM): -18.6% (inactive) | inhibition [8, 20]: -13.8% | inhibition [8, 21]: 1.78% | inhibition [9, 28]: 15% | inhibition ([9]; at 0.5 µM): -15.7% (inactive) | inhibition [9, 29]: 9.66% | inhibition [10]: 6.38% (inactive) | inhibition [10, 30]: 7.82% | inhibition [10, 31]: -1.55%

OCc1ccc(-c2nn(Cc3ccccc3)c3ccccc23)o1
period change [15]: -0.37 h (inactive) | inhibition [16]: 0% (inactive) | fluorescence ratio (interference) [17]: 1 (inactive) | fold fluorescence [3]: 11.2 [at 164.3 µM] (inactive) | outcome [14]: inactive | z-score [12]: -0.46 (inactive)

Cc1cnc(CNC(=O)c2c(=O)c3ccc(N4CCCN(C)CC4)nc3n3c2sc2ccccc23)cn1
inhibition ([4]; at 0.5 µM): 6.38% (inactive) and -24.6% (inactive) | inhibition [4, 19]: -8.97% and -9.02% | inhibition [4, 20]: 91.9% and 6.04% | inhibition [4, 21]: 104% and 102% | inhibition ([5]; at 0.5 µM): 31.8% (inactive) and -46.4% (inactive) | inhibition [5, 22]: 40.6% and -32.3% | inhibition [5, 23]: 37% and -70.3% | inhibition ([6]; at 0.5 µM): 51.2% (inactive) and 21.9% (inactive) | inhibition [6, 24]: 53.1% and 31.3% | inhibition [6, 25]: 36.7% and 11.5% | inhibition ([7]; at 0.5 µM): 39.7% (inactive) and 9.86% (inactive) | inhibition [7, 26]: -5.3% and -40% | inhibition [7, 27]: -10.5% and -7.68% | inhibition ([8]; at 0.5 µM): -14.9% (inactive) and -31.5% (inactive) | inhibition [8, 20]: -16.1% and -30.8% | inhibition [8, 21]: 108% and -28.8% | inhibition [9, 28]: 117% and 38.3% | inhibition ([9]; at 0.5 µM): 44.8% (inactive) and 2% (inactive) | inhibition [9, 29]: 122% and 71.6% | inhibition [10]: 45.8% (inactive) and 19.7% (inactive) | inhibition [10, 30]: 41.5% and 16.4% | inhibition [10, 31]: 31.2% and 2.96%

Cn1cc(-c2ccc3nnc(C(F)(F)c4ccc5ncccc5c4)n3n2)cn1
liver cell % of control [13]: 86.8% and 81.6% and 92.2% | parasite % of control [13]: 347% (inactive) and 352% (inactive) and 281% (inactive)

CN(C)N=Nc1nc[nH]c1C(N)=O
survival [18]: 12.2 (inactive) | parasite load remaining [11]: 83.6% (inactive) and 67% (inactive) | viability [11]: 97.7% and 78.1%
